Compounds with a hit are over-represented: about 6.2% of the library has one in this group of screens.
H9c2 protect: cardioprotection against H2O2-induced cell death, primary screen, uHTS, H9c2 cells, ATPLite luminescence; protection from H2O2 cell death, % at 20 µM; 360,000 compounds, 0.63% hits; H9c2 cardiomyocytes, H2O2 injury protection, 2 h;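 active = compounds giving at least 50% protection of heart cells from peroxide-induced death in the single-dose screen, raw or plate-pattern-corrected value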
AI-2 QS modul: Vibrio harveyi AI-2 quorum sensing modulators, primary screen, JMH597 strain, luminescence/OD600 ratio. Vibrio harveyi JMH597 AI-2 luminescence/OD600 ratio, 9 h; active compounds read low; strain lacks LuxN and CqsS sensors; 0 = neutral-control median. activity change, % at 7.5 µM. 300,000 compounds, 0.4% hits; in the data active = activity change below about -75%, passing the limit was not always enough;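 note: luminescence divided by OD600 gain over 9 h not by final OD600 alone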
AHR activator: AHR activators, primary screen, cell-based, luminescence, luciferase reporter, human; AHR-responsive luciferase reporter cells; activation, % at 5 µM; 320,000 compounds, 2.5% hits; in the data active = activation above about 47%
Target sequence (P35869 whole entry, looked up): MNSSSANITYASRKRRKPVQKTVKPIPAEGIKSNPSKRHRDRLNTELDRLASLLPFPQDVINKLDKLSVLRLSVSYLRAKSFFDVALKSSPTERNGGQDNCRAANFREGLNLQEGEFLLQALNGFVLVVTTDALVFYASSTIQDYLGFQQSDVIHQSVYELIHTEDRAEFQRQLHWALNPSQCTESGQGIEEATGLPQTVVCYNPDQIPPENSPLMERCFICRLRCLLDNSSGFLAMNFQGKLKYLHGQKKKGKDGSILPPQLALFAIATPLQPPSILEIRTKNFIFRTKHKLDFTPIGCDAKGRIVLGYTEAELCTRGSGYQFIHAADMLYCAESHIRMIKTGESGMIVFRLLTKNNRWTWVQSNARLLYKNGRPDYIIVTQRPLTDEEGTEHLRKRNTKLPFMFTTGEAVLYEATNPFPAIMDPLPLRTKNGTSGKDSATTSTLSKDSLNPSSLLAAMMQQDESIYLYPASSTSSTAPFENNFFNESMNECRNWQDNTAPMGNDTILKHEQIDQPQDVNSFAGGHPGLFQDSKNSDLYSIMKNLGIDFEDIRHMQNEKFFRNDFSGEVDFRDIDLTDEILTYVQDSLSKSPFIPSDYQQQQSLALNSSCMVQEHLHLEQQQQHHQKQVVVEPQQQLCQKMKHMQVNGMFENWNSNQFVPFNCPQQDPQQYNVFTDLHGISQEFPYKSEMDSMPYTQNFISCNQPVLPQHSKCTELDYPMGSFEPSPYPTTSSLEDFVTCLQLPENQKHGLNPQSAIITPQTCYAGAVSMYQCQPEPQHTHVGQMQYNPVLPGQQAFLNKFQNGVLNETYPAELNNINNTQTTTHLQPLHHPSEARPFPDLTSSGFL
SUMO Mot1 rescue: yeast Mot1-301 growth rescue at high temperature, primary screen, SUMOylation pathway inhibitor project, S. cerevisiae, ATP luminescence, 38.5C; S. cerevisiae Mot1-301 growth rescue; percent above DMSO median, 100 means doubled; growth rescue, % at 18.8 µM; 320,000 compounds, 1% hits; AID 2716, 2010;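 active = every valid replicate shows activation above 250% relative to neutral control wells; inactive = the rest, any valid replicate at or below 250%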
NR3A LBD binder: binders of NR3A ligand-binding domain, primary screen, biophysical, differential scanning fluorimetry, uHTS. Glutamate receptor ionotropic, NMDA 3A (GRIN3A) ligand-binding domain. NR3A LBD differential scanning fluorimetry, Tm shift; 0% = protein alone, 100% = glycine-bound protein. Tm shift relative to glycine control, % at 25 µM. 340,000 compounds, 2.5% hits. AID 1259313, 2017;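 active = melting temperature shift of at least 10% of the positive control shift, at one fixed dose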
NTR1 agonist: agonists of human NTR1, primary screen, imaging, U2OS cells, beta-arrestin-GFP, high content; Neurotensin receptor type 1 (Homo sapiens), P30989; 330,000 compounds, 0.17% hits; NTR1-U2OS beta-arrestin-GFP spot imaging, agonist mode; activation, % at 20 µM; AID 493036, 2011;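 active = activation at or above 40% of the spot to cytoplasm intensity ratio, with at least 20 cells analyzed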
Yeast Mot1 SUMO: growth restoration of Mot1-301 yeast on galactose, dose response, SUMO pathway inhibitor project, whole organism, S. cerevisiae, ATP luminescence, cherry-picked samples | AID 493004, 2010 | 2,300 tested, under 10 active | growth activity, percent, % at 42 µM | S. cerevisiae Mot1-301 galactose growth, 24 h; -100 = growth of slx-deleted rescue strain | shares compounds with SUMO Mot1 rescue;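 active = Signal drops as the depositor expects, and the fitted half-maximal dose is no more than ten times the top valid tested dose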;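 note: more negative values mean stronger growth rescue toward the control strain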
Of the large screens only hits and unclear results are named; the others gave an inactive call (follow-up assays come after a bar, where shown).

Cc1ccc(C)c(C(=O)COC(=O)c2n[nH]c3ccccc23)c1	none (no result: AI-2 QS modul)
Oc1ccc(Br)cc1/C=N/n1c(COc2ccccc2)n[nH]c1=S	SUMO Mot1 rescue 679.4, NR3A LBD binder 10.3 (no result: AHR activator) | Yeast Mot1 SUMO inactive
CC(C)(C)OC(=O)N1CCN(CCNC(=O)c2ccccc2)CC1	none
O=C(CN1C(=O)CSc2ncccc21)Nc1cccc(Cl)c1	none
CC(OC(=O)CC1CCCCC1)C(=O)Nc1ccc(F)cc1 (stereo not given)	none
O=S(=O)(c1ccc(F)cc1)c1nc(-c2ccco2)oc1NCCCn1ccnc1	none (no result: AI-2 QS modul, AHR activator, SUMO Mot1 rescue, NR3A LBD binder, NTR1 agonist)
O=C(NNC(=O)c1ccc(F)c(S(=O)(=O)N2CCOCC2)c1)c1ccc([N+](=O)[O-])cc1	none (no result: AI-2 QS modul)
COc1ccc(C)cc1N(C(=O)COc1cccc(F)c1)c1nc2ccccc2s1	none
COC/C=C/C1=CC2=CC(=O)C(C)(OC(=O)c3cnc4ccccc4n3)C(=O)C2=CN1CCOC (stereo not given)	SUMO Mot1 rescue 519 | Yeast Mot1 SUMO inactive
COc1ccc(NC(=O)CSCC(=O)Nc2ccccc2C(=O)N2CCCCC2)cc1	none (no result: AI-2 QS modul)
COC(=O)c1cc(Cl)c(NC(=O)C(C)C)cc1OC	SUMO Mot1 rescue 661 | Yeast Mot1 SUMO inactive
CC(C)c1ccc(NC(=O)c2csnn2)cc1	none
CCn1c(CSc2nccn2C)nc2cc(C(=O)O)ccc21	none
Cc1ccc(CNc2ccc3c(c2)ncn3C(C)(C)C)cc1	none
O=C(Nc1ccc(-c2ccccc2)cc1)c1ccccc1	none
Cc1cc(=O)[nH]c2ccc(S(=O)(=O)Nc3ccccc3)cc12	none
COc1cc(C(=O)NCCC2=CCCCC2)cc(OC)c1OC	SUMO Mot1 rescue 807 | Yeast Mot1 SUMO inactive
CCOC(=O)COc1nc(-c2ccc(C)cc2)cc(-c2ccco2)c1C#N	SUMO Mot1 rescue 400 | Yeast Mot1 SUMO inactive
CCCn1c(NC(=O)c2ccc([N+](=O)[O-])o2)nc2ccccc21	none
CC(C)CC(c1nnnn1C1CCCCC1)N1CCN(C(=O)c2ccco2)CC1 (stereo not given)	SUMO Mot1 rescue 706 | Yeast Mot1 SUMO inactive
C=CCn1c(=NC(=O)C2CCCCC2)sc2cc(NC(C)=O)ccc21	none (no result: SUMO Mot1 rescue)
O=C(O)C1C2CCC(O2)C1C(=O)NCCC1=CCCCC1 (stereo not given)	SUMO Mot1 rescue 364.1 | Yeast Mot1 SUMO inactive
O=C(Nc1cccnc1Cl)c1cc2ccccc2o1	SUMO Mot1 rescue 566.6 | Yeast Mot1 SUMO inactive
Cc1[nH]n(-c2ccccc2)c(=O)c1N=Nc1c(Cl)cccc1Cl	none
COc1ccc(-c2cc(C(=O)Nc3cc(C)ccc3O)no2)cc1	SUMO Mot1 rescue 369 | Yeast Mot1 SUMO inactive
CCCCN(C)C(=O)c1cc2c(Cl)nc3ccccc3c2s1	SUMO Mot1 rescue 433.1 | Yeast Mot1 SUMO inactive
COc1ccc(NC(=O)c2cccc(S(=O)(=O)NCc3ccco3)c2)c(OC)c1	none
Cc1cc(C)c2nc(-c3ccccn3)cc(C(=O)NCc3cc(C)n(C)n3)c2c1	none
O=C1/C(=C\c2cccc(O)c2)SC(=S)N1Cc1ccccc1	none
CCNc1ccccc(C(=O)/C=C/c2ccc3c(c2)OCO3)c1=O	SUMO Mot1 rescue 438.6 | Yeast Mot1 SUMO inactive
O=C(NCCc1c[nH]c2ccccc12)c1cc(S(=O)(=O)N2CCCCC2)ccc1N1CCOCC1	SUMO Mot1 rescue 449.5 | Yeast Mot1 SUMO inactive
CC(=O)c1ccc(NC(=O)Nc2ccncc2)cc1	none
CN(C)CCNC(=O)c1scc2c1CCCC2	SUMO Mot1 rescue 824 | Yeast Mot1 SUMO inactive
COc1ccc(COn2c(=O)c(C)[n+]([O-])c3ccccc32)cc1OC	none
CCOc1ccc(Cl)cc1CNc1nnnn1CC	SUMO Mot1 rescue 464 | Yeast Mot1 SUMO inactive
COc1ccc(-c2noc(CSc3nc(-c4ccccc4)cc(=O)[nH]3)n2)cc1OC	SUMO Mot1 rescue 493 | Yeast Mot1 SUMO inactive
COc1cccc(/C=N/NC(=O)CCn2cnc3ccccc32)c1	SUMO Mot1 rescue 478.8 | Yeast Mot1 SUMO inactive
Cc1cc(C)n(-c2nc3c(c(=O)[nH]c(=O)n3C)n2Cc2ccccc2)n1	none (no result: SUMO Mot1 rescue)
CCOc1ccc(/C=N/NC(=O)c2nnn(-c3nonc3N)c2-c2ccc(OCC)cc2)cc1	none
Cc1nnc(NC(=O)c2cccc(S(=O)(=O)N3CCCC3)c2)s1	SUMO Mot1 rescue 575.8 | Yeast Mot1 SUMO inactive
CSc1ccccc1-n1nnnc1SCC(=O)Nc1ccccc1C	SUMO Mot1 rescue 505.9, NR3A LBD binder 14.2 | Yeast Mot1 SUMO inactive
COc1cc(/C=N/n2c(C3CCCCC3)n[nH]c2=S)cc(OC)c1O	SUMO Mot1 rescue 400.4 | Yeast Mot1 SUMO inactive
O=C(c1cc2c(ccc3ccccc32)oc1=O)N1CCCC1	SUMO Mot1 rescue 495.2 | Yeast Mot1 SUMO inactive
C[C@@]12C(=O)Nc3ccc(Br)cc3C(=O)N1[C@H]1c3ccccc3OC[C@@H]1[C@@H]2c1ccccc1	SUMO Mot1 rescue active (no result: AI-2 QS modul) | Yeast Mot1 SUMO inactive
CN(C)C(=O)CSc1nc2ccc(N3C(=O)c4ccccc4C3=O)cc2s1	SUMO Mot1 rescue 562 | Yeast Mot1 SUMO inactive
CCc1cccc(CC)c1NC(=O)C(NS(=O)(=O)c1cccs1)c1ccccc1 (stereo not given)	none
CCOC(=O)c1c(-c2ccccc2)oc2ccc(OCC(O)CN(C)C)cc12 (stereo not given)	none
CCN(CC)c1ccc2cc(-c3nc4ccccc4[nH]3)c(=O)oc2c1	none
O=[N+]([O-])c1ccccc1CNCCCCCO	none (no result: AI-2 QS modul)
CN(CC(=O)N1CCc2[nH]c3ccc(F)cc3c2C1)CC1OCCO1	SUMO Mot1 rescue 736 (no result: H9c2 protect) | Yeast Mot1 SUMO inactive
N#CC1=C(N)NC(SCc2ccc(Cl)cc2)=C(C#N)C12CCCCC2	none (no result: SUMO Mot1 rescue)
Cc1ccc(-c2nsc(SCC(=O)NCC3CCCO3)n2)cc1 (stereo not given)	none

Screening results (PubChem)
